Experimental data as given in PubChem BioAssay AID1259343 (VanderVen Lab, College of Veterinary Medicine, Cornell …, 2017).
The whole screen tested about 6,200 compounds, of which about 2,900 (47%) were called active. So high a share suggests a set chosen from earlier hits. This is one part of the list. Unmarked numbers belong to inactive results. No stated cut-off is given here; in the data, active means inhibition above about 50%; inactive means the rest.

Assay: Mycobacterium tuberculosis growth inhibition, primary screen (AID 1259343)
Settings: inhibition: at 10 µM, hits give high values; outcome: 10 uM

| Structure (SMILES) | inhibition |
| --- | --- |
| CC1CCN(CC(=O)Nc2ccc([N+](=O)[O-])cc2)CC1 | 8.26% |
| c1ccc(C2=NN3C(C2)c2ccccc2OC32CCCC2)cc1 (stereo not given) | 32% |
| Cc1cc(OCC(=O)Nc2ncn[nH]2)c(C)cc1Br | 71.5% (active) |
| O=C(NCCc1ccc(F)cc1)C1Cc2ccccc2O1 (stereo not given) | 70.3% (active) |
| O=S(=O)(NC1CCCc2ccccc21)c1ccc(Br)cc1 (stereo not given) | 10.2% |
| Cc1cc(NC(=O)COC(=O)c2ccoc2)ccc1Br | 68.6% (active) |
| Brc1ccccc1C1N=C(c2ccccc2)NO1 (stereo not given) | 67.1% (active) |
| ClC12CC3CC(C1)CC(c1nnc(-c4ccco4)o1)(C3)C2 | 12.4% |
| C=CCN1C(=O)C(=O)N(CC2CCCCC2)C1=O | 43.2% |
| O=C(Nc1ccc(-c2ccccc2)cc1)C1CC=CCC1C(=O)N1CCc2c([nH]c3ccccc23)C1 (stereo not given) | 91% (active) |
| O=C(O)c1csc(-c2cnn(-c3ccccc3)n2)n1 | 33.6% |
| CC(C)(C)c1csc(-c2cccc(OCC(N)=O)c2)n1 | 35.2% |
| CNC(=S)Nc1ccc(Nc2ccccc2OC)cc1 | 72.1% (active) |
| CCC(=O)Nc1cc(C)nn1-c1nc(C)c(C)c(=O)[nH]1 | 99.7% (active) |
| CC1NC(=S)N(c2ccc(C(C)C)cc2)C1=O (stereo not given) | 95.8% (active) |
| O=C(CCl)Nc1ncc(Cc2ccccc2)s1 | -18.1% |
| O=C(C=Cc1ccco1)NCc1ccc(F)cc1 | 72.3% (active) |
| Fc1ccccc1Cc1noc(CN2CC[C@@H]3CCCC[C@H]3C2)n1 | 74.6% (active) |
| CCOC(=O)C1=C(O)CSC1=Nc1ccc(Cl)cc1 | 16.2% |
| Cc1cc(O)c(S(=O)(=O)c2cc(Cl)c(Cl)cc2Cl)c(=O)[nH]1 | 60.9% (active) |
| CSc1cccc(NC(=O)Cc2csc(N3CCCC3=O)n2)c1 | 70.3% (active) |
| CN(C)C(=S)SSC(=S)N(C)C | 102% (active) |
| CCOC(=O)C1(CCCc2ccccc2)CCN(C(=O)CC2=CCCCC2)CC1 | 16.7% |
| CC(C)n1cc(CN2CCC(C(=O)Nc3cccc(-c4cccc(Cl)c4)c3)CC2)cn1 | 46.3% |
| CCCCc1ccc(N2C(N)=CS/C2=C(/C#N)S(=O)(=O)c2ccccc2)cc1 | 89.6% (active) |
| CC(C)c1ccc(C#N)c(SC2CC(=O)N(c3ccc(Br)cc3)C2=O)n1 (stereo not given) | 10.7% |
| CC(=O)NCc1ccc(C(=O)Nc2ccc(Br)c(C)c2)cc1 | 93.7% (active) |
| COCCN(CC(=O)N(Cc1ccc(F)cc1)Cc1ccco1)C(=O)N(C)C | 22.5% |

| Structure (SMILES) | inhibition |
| --- | --- |
| Cc1sc2nc(-c3cccs3)nc(N3CCNC(C(N)=O)C3)c2c1C (stereo not given) | 26% |
| Cc1cc(-c2ccc(NC3=NCCCS3)cc2)nc2ccccc12 | 20.2% |
| CC[n+]1c(-c2ccccc2)c2cc(N)ccc2c2ccc(N)cc21 | 99.5% (active) |
| Cc1cc(NC(=O)c2cc3ccccc3o2)n(-c2nc(C)c(C)c(=O)[nH]2)n1 | -29.9% |
| CCCCc1noc(CNc2cc(C(=O)NCC(F)(F)F)ccc2C)n1 | 46.7% |
| Nc1ccn(-c2ccc(Cl)c(Cl)c2)n1 | 96.1% (active) |
| CC1(C)[C@H]2CC[C@@H](CNC(=O)c3cc(=O)n(-c4ccccc4)[nH]3)[C@@H]1C2 | 23.3% |
| CCc1cc(=O)[nH]c(-n2nc(C)cc2NC(=O)Cc2ccc(OC)cc2)n1 | 101% (active) |
| Cc1csc(Sc2ccc(NC(=O)c3cnn(C)c3C)cc2)n1 | 16.3% |
| C(=NC1=NN(c2ccccc2)CC1)N1CCCCCC1 | -7.42% |
| CC(C)Oc1ccc(CNC(=O)c2ccco2)cc1F | 99.8% (active) |
| CC(C(=O)NCc1cccs1)S(=O)(=O)c1ccc(C(F)(F)F)cn1 (stereo not given) | 14.3% |
| CCN(c1ccc(C(=O)Nc2ccncc2)cc1)C(C)C | 8.43% |
| O=C(Cc1ccccc1Cl)NCc1cc(F)cc(F)c1 | 24% |
| O=c1[nH]c(=S)[nH]nc1Cc1ccc(Cl)c(Cl)c1 | 96.8% (active) |
| NC(c1ccccc1)c1csc(Nc2ccc(C(F)(F)F)cn2)n1 (stereo not given) | 1.35% |
| O=S(=O)(Nc1ccc(Cl)cc1)c1ccc(Cl)s1 | -18.5% |
| Cc1cc(C)c(OCC(=O)NS(=O)(=O)c2c(C)noc2C)c(C)c1 | 44% |
| N#Cc1ccc(Nc2ccc(N3CCCC3)c(F)c2)nc1 | 48.8% |
| CN(Cc1nc(-c2ccc(C(F)(F)F)cc2)no1)CC(O)c1ccccc1 (stereo not given) | 84.5% (active) |
| Cc1nc2cc(NC(=O)CN(C)S(=O)(=O)c3ccc(F)cc3)ccc2o1 | 23.8% |
| CCc1cc(=O)[nH]c(-n2nc(C)cc2NC(=O)C(c2ccccc2)c2ccccc2)n1 | 100% (active) |
| Cc1ccc(C(C)C)cc1S(=O)(=O)NCc1ccco1 | -19.8% |
| CCNC(=S)NN=C(C)c1cccs1 | 101% (active) |
| COc1ccc(Cl)cc1C(=O)Nc1cc(C)nn1-c1nc2c(c(=O)[nH]1)CCC2 | 95.5% (active) |
| Cc1ccc(-c2c(C)sc3nc(CN4CCN(Cc5ccccc5)CC4)[nH]c(=O)c23)cc1 | 96.5% (active) |
| O=C(Nc1cccc(-c2cccc(Cl)c2)c1)C1CCN(C(=O)CCn2cnnn2)CC1 | 90.2% (active) |
